# Tested on: VDR:RXRa (NR concentration 270 nM, RXRa partner concentration 90 nM)
# Assay: PBM binding z-score (relative to random genomic background probes); higher = stronger binding; sequences stand for … in GC…GCGATTGACAGCGTAGAATGAAGG
# Experimental: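 Protein-binding microarray (Agilent 4x180K custom design, double-stranded 60-nt probes: 5' GC cap, 34-nt variable region, 24-nt constant primer region; full probe sequence given). Purified or IVT nuclear receptor:RXRα heterodimers (3:1 NR:RXRα, mostly 270:90 nM) or homodimers were incubated for 1 h in PBS with 2% milk and no ligand, then detected with Alexa488 antibodies. Fluorescence from o1-orientation probes (~5 replicates averaged) was converted to z-scores against 500 random hg19 background probes. Variable regions are seed direct-repeat (DR0–DR5) sites, all their single-nucleotide variants and half-site ablations.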
row,Sequence,PBM binding z-score
1,CCGACTGGGGCAGAAAGGCTACCATACCATCCGG,-0.639
2,CCTGCTAGGTCAATGGTAAGCTAAAGCAGCTCGC,0.595
3,GATACATGGTCAAGGCCAGAGTACGCGTATTGAT,-0.256
4,CCTACTGGGTCAAGGTCATTGATCAGTCAAAGCA,4.84
5,GAAACAGGGTCAGCTAGAGGCCAGAGTATGGAAA,3.64
6,CAGCCTAGGTCAGGGCCTGTATAGGAGGAACGTT,-0.0829
7,GCTAGTTGGTCAGTACAAGGTCACACACCGGTCG,3.24
8,GCATATAGGTAATACAATGTGAAAGTCCGATTGT,-0.0597
9,TCATATAGGTAAAGGTGATAGTCGAACGATATGA,0.559
10,GATACAGGCTCAAGGCCAGAGTACGCGTATTGAT,-0.543
11,ATCCCTAGGTAAAAGTTCAGTGAATCCCGAGGAT,0.958
12,CAAACTAGGTCACAGAAGTCAAAGTCCGTGCGTA,3.91
13,ACCATTAGTTGACTTAGGGCAACCGATACGACGC,0.475
14,ATCGAAAGGTCGAAGGTAAGTATACCCACCCGAA,2.51
15,GCGACTGGGGCATGAGCAGGTTACCATAACTTAA,-0.262
16,CCGACTGGGGCAAAGCTTACCATACTCAGTACGA,-0.585
17,TCTAGTTGGTCAAAGGTCACACAGTCGAAATGCG,5.68
18,TAGCCTAGGTCATGGGTCAGTATACCACGCGAAC,3.31
19,GCATATAGATAATACAAGGTGAAAGTCCGATTGT,0.152
20,TCGAGTAGGTTACCTATGGGGCATTCAGCTTTCT,-0.0814

row,Sequence,PBM binding z-score
1,GCGGCTAGGTCAACTGATGGTCAGCTAAAGCTCG,1.28
2,CAAACTAGGTGAAAGGTCAAAGTCGAGCCAACCA,5.23
3,TCTAGCAGGCCAGAGGGGCACTCAAGAGGTACGG,-0.288
4,CCTCAGAGGACAGAAGGTCAGAGCTGTCCGCTTT,1.07
5,CGTCCAAGGTCAATGCTAGGTCAGTCAAAGCATT,5.1
6,CCTTACTGGTCACGAGGTTATAGCACGACGAGCG,1.86
7,AGAATGATGTTATTAAGATCAGGGAATTGCGGTC,0.0323
8,ACTATTAGTTGAGACGAGTGCAACCGATAGGTTG,0.942
9,TGAATGAGGTTATAAGTTCAGGGAACGTTGCAAA,3.67
10,GCGACTGGGGCAAAGCAGGTCACCATAAGGTTGG,2.52
11,TCTTGTAGATCAACAGAAGGTTAAGAAAGATCGA,0.765
12,CCTAGCAGGCCAGGGTCACTCAGGCATTTCGCTT,2.22
13,TCTAGTTGGACACGGAGGTCACACACGACGGGTA,3.76
14,AGTCAAAGTTCATCTAGGAAACGTAAGATATGCT,4.66
15,TCAGATAGGTAAACAGGTGAAAGTCCGTAAGTTA,0.923
16,AGAACGAGGGCACGCTGAGTTGATAGGAGAGTAG,2.04
17,GCTTGCAGATCAAGGTTAAGAAAGACTAAGCTAA,-0.0251
18,TTACCAAGGTGAAGGTTGTTGATCCCTCTGTAGA,0.381
19,CCTAGTTGGTCAGGAGGTCACGCACCGGATATGA,4.58
20,CGTCCAAGGTCAGAGAGGTCCGTGAATGCCGAGT,4.73

# — the supplement of paper PMC6555819
